Bioassay records as filed in PubChem.
MITF primary: MITF inhibitors, primary screen, biochemical, AlphaScreen, human; Microphthalmia-associated transcription factor (Homo sapiens), O75030; AlphaScreen MITF homodimerization, bead proximity signal; inhibition, % at 2.6 µM; hit rate 0.91% among 650,000; AID 1259374, 2018; in the data active = inhibition above about 50%;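 note: 0% = vehicle wells with protein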
GPR151 activ: activators of human GPR151, primary screen, cell-based, PathHunter beta-arrestin, luminescence. G-protein coupled receptor 151 (Homo sapiens), Q8TDV0. PathHunter beta-arrestin GPR151 cells. activation, % at 11.2 µM. hit rate 1% among 650,000; in the data active = activation above about 4.9%;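 note: 0% = median of compound wells and 100% = cells with positive control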
TEAD-YAP inh: TEAD-YAP interaction inhibition, primary screen, TEAD-YAP interaction inhibitor project, luminescence, HEK-TIYL cells; TEAD-Gal4/YAP UAS-luciferase luminescence; inhibition, % at 9.12 µM; hit rate 1.4% among 640,000; AID 1259422, 2018; in the data active = inhibition above about 32%;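 note: 0% = median of test compound wells and 100% = reference inhibitor wells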
FBW7 act: FBW7 E3 ligase activators, primary screen, biochemical, AlphaScreen, human; AlphaScreen FBW7–phospho-cyclin E peptide binding, activator screen; normalized activity (activation), % at 26.1 µM; hit rate 0.13% among 650,000; AID 1259310, 2017; in the data active = normalized activity above about 1.9%;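 note: purified mutant Fbw7 with reduced substrate affinity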
MITF confirm: MITF inhibitors, retest of hits, confirmation, biochemical, AlphaScreen, triplicate; shares compounds with MITF primary; AlphaScreen MITF homodimerization, biotin/His-MITF beads; inhibition, % at 2.6 µM; hit rate 16% among 4,700; AID 1259372, 2018;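 active = inhibition above a cutoff derived from the DMSO control wells, cut at about 28% in these data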;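 note: 0% = MITF dimer wells with DMSO only; inhibitors lower the bead chemiluminescence by keeping MITF from dimerizing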
AS interf DR: AlphaScreen optical interference compounds, dose response, counter-screen, biochemical, HTS. IC50, µM. hit rate 6% among 480. AlphaScreen optical interference counterscreen, cell-free. shares compounds with MITF primary. AID 1259373, 2018; call rule not given here
AS interf ctr: AlphaScreen optical interference compounds, counter-screen for MITF inhibitor project, biochemical, triplicate; shares compounds with MITF primary; LysRS AlphaScreen counterscreen, signal interference; hit rate 7.6% among 4,700; inhibition, % at 2.6 µM;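 active = inhibition above a cutoff derived from the DMSO control wells, cut at about 30% in these data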
GPR151 confirm: GPR151 activators, triplicate retest, confirmation, cell-based, PathHunter beta-arrestin, luminescence. GPR151 PathHunter beta-arrestin cells, 90 min; % of EA-reagent control over plate median. 6,700 tested, under 10 active. shares compounds with GPR151 activ. activation, % at 11.2 µM;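 active = mean percent activation across replicates above the confirmation screen cutoff of 4.91%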
GPR119 counter: GPR119 activators in beta-arrestin cells, counter-screen for GPR151 activator project, cell-based, PathHunter beta-arrestin, luminescence, triplicate | shares compounds with GPR151 activ | 90 min; 0 = compound-well median, 100 = enzyme-acceptor control | activation, % at 11.2 µM | hit rate 0.3% among 6,700;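 active = mean percent activation in the counterscreen above 29.09%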;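 note: counterscreen on off-target GPR119 to flag nonselective hits from the GPR151 activator screen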
Numbers without * were called inactive; · = no result shown. An excerpt weighted towards active compounds, which were near 3.4% of everything screened.

SMILES	MITF primary	GPR151 activ	TEAD-YAP inh	FBW7 act	GPR151 confirm	GPR119 counter	others
COC(=O)c1ccc(Cl)c(NS(=O)(=O)c2ccc(OC)c(Cl)c2)c1	-13.7	1.4	-0.8	-0.1	·	·
COc1ccccc1CC(=O)N1CC[C@@H]2[C@H](CCCN2C(=O)c2occc2C)C1	51.6*	7.3*	6.1	0.0	-0.1	7.5	MITF confirm=-6.4;AS interf ctr=-0.1
CCOC(=O)c1c(NC(=O)c2ccc(C(F)(F)F)cc2)sc2c1CCCC2	3.8	-0.6	-1.6	0.2	·	·
COc1cc(OC)cc(C(=O)N2CCN(C3CCC(c4ccccc4)CC3)CC2)c1 (stereo not drawn)	33.7	-0.8	13.3	0.6	·	·
CC(=O)N1CCc2cc(NS(=O)(=O)c3ccc4ccccc4c3)ccc21	8.0	5.0*	-5.2	-0.2	0.7	2.7
CCCCCC1CCc2nc(/C=C/c3ccccc3)ccc2C1 (stereo not drawn)	12.2	6.0*	2.4	0.3	-1.2	-7.0
O=C(c1cccc([N+](=O)[O-])c1)N1CCN(C2CCCCC2)CC1	-16.9	-0.2	5.7	0.1	·	·
O=C(NCc1ccc(F)cc1)c1cnc(N2CCN(c3ccccn3)CC2)c2ccccc12	0.6	-0.8	8.5	-0.1	·	·
COC(=O)c1ccc(CSc2nnc(C)c(=O)[nH]2)cc1	-3.4	0.5	0.3	0.0	·	·
O=C(CN1C(=O)COc2cc(S(=O)(=O)N3CCCC3)ccc21)NC1CCCCCCC1	0.5	7.1*	7.4	0.1	-0.5	-8.6
COCCCN1C(=O)C(=O)/C(=C(\O)c2ccc(C)cc2)C1c1ccc(F)cc1 (stereo not drawn)	11.9	7.6*	2.4	0.5	-0.5	-2.1
CSc1ccc(-c2ccc3c(c2)CC(CNC(=O)c2ccncc2)O3)cc1 (stereo not drawn)	-4.3	0.5	11.4	-0.1	·	·
Nc1nnc(SCC(=O)N2CCN(c3ccccc3)CC2)n1-c1ccccc1	1.3	1.6	-10.3	0.0	·	·
CCCCC(=O)Nc1ccc(-c2nc3cccnc3s2)cc1	4.3	-1.5	7.3	0.2	·	·
COc1cc(OC)c(C(=O)OC2CCCC2=O)cc1OC (stereo not drawn)	76.4*	5.2*	5.3	-0.2	0.8	2.3	MITF confirm=67.0*;AS interf DR=>7.05;AS interf ctr=6.5
Cc1ccc(N2C(=O)c3ccccc3NC2c2cccc([N+](=O)[O-])c2)cc1 (stereo not drawn)	62.7*	8.6*	-8.9	-0.1	-0.4	-12.5	MITF confirm=77.3*;AS interf DR=>5.15;AS interf ctr=6.0
c1cncc(CN2CCN(Cc3cccc4ccccc34)CC2)c1	83.3*	11.5*	-3.5	-0.2	-1.1	-20.0	MITF confirm=4.2;AS interf ctr=1.4
O=C1/C(=C\N2CCCC2)c2ccccc2C(=O)N1c1ccccc1	-5.4	5.0*	2.7	0.0	0.1	-2.3
CC(=O)c1cccc(OCCCCN2CCN(C)CC2)c1	55.0*	5.1*	7.5	-0.2	0.2	6.2	MITF confirm=3.2;AS interf ctr=15.8
O=C1CC(c2ccccc2)CN1C(=O)c1cccc2ccccc12 (stereo not drawn)	8.9	-1.3	-5.5	0.0	·	·
COc1cc(C2Nc3ccccc3NC3=C2C(=O)CC(c2ccccc2Cl)C3)cc(OC)c1OC (stereo not drawn)	15.8	5.6*	-1.1	0.5	-0.2	-2.7
Cc1ccc(N2C(=O)CC(c3ccccc3)C3=C2CC(C)(C)CC3=O)cc1 (stereo not drawn)	10.7	-2.0	10.5	-0.4	·	·
CC1=CCC2C(=O)N(Cc3ccccc3)C(=O)C2C1 (stereo not drawn)	-34.0	0.7	1.1	0.1	·	·
